Screening results from PubChem.
KDM5B inh – inhibitors of human KDM5B histone demethylase | Q9UGL1 | AID 1347165 | Potency, µM (top dose mostly 57.7 µM), most hits filed as inhibitors | KDM5B demethylase, FDH-coupled NADH fluorescence (FDH is formaldehyde dehydrogenase) | hit rate 2.6% among 220,000; further: potency means the concentration at half of the fitted maximal effect; 0% is about no effect; nearly all actives have a fitted effect of over 70% in size
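Coupled FDH/NAD⁺ fluorescence readout. KDM5BΔAP 200 nM final; compound titration, 10 min RT preincubation; substrate mix 12.5 µM H3K4me3, 25 µM 2-OG, 50 µM Fe(II), 100 µM ascorbate, 0.25 mM NAD⁺, 0.25 U/mL FDH; ΔRFU over 30 min.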
SNCA expr inhib – SNCA gene expression inhibition | HEK-293 SNCA-luciferase knock-in, luminescence, 24 h | Potency, µM (highest dose often 57.2 µM), inactives show at the top dose activity change, negative = inhibition, usual class: inhibitors | hit rate 0.17% among 140,000 | AID 1671194;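 further: potency means the concentration at half of the fitted maximal effect; plate controls were DMSO cells for no effect and cell-free wells for full effect; nearly all actives have a fitted effect of over 45% in size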
IP6K1 inh – blocks human inositol hexakisphosphate kinase 1 | IP6K1 kinase, ADP-Glo luminescence, 2 h; active compounds read low | activity change, % (series mostly up to about 58 µM) | hit rate 0.81% among 140,000; in the data active means activity change below about -25%; further: on the % scale 0 is the no-effect control and ±100 the full control effect
Target sequence (Q92551 whole entry, looked up): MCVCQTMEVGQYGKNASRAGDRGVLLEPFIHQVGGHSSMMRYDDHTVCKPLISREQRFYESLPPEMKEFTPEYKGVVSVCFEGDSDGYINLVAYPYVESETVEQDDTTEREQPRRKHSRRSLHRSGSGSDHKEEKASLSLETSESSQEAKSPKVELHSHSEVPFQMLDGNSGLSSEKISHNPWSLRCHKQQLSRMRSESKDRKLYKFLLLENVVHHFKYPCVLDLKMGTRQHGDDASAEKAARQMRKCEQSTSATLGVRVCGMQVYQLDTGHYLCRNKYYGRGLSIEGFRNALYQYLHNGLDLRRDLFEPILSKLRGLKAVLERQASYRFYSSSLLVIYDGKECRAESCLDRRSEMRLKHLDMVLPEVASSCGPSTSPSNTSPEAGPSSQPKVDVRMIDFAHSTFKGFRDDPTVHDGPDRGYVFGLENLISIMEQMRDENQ
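ADP-Glo luminescence measures ADP made by human IP6K1 during a 2 h RT reaction with ATP/IP6 (mix at 1.3 mM/130 uM); top library doses 57.5 and 19.1 uM final.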
SNCA viab count – cell viability loss counter-screen. HEK-293-SNCA-luc viability, GF-AFC fluorescence, 24 h. Potency, µM (highest dose often 57.1 µM), for the others: at the highest dose activity change, negative = cytotoxicity, usual class: cytotoxic. hit rate 0.12% among 150,000. AID 1671193;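 further: potency means the concentration at half of the fitted maximal effect; 0% = DMSO-treated cells and -100% = medium-only wells without cells; nearly all actives have a fitted effect of over 30% in size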
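HEK-293-SNCA-luc cells (1500/well) plated 24 h, then exposed 24 h to a dilution series; GF-AFC added 30 min at 37C, fluorescence 405/540 nm; normalised to medium-only and DMSO wells, Hill fit.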
Numbers without * were called inactive; i = inactive; ? = inconclusive; · = not tested or not shown; ! = repeats disagree; [ ] = remark or other dose. Shown are actives, neighbours in structure and some others; about 2.8% of the full set was active somewhere. Unless noted, the call rests on the fitted dose curve; in most records, active means well fitted curve in the direction sought with a large enough effect; inconclusive means small, poorly fitted or top-dose-only effect, or another doubt; inactive means no such curve, though single readings can be large; an effect the other way counts as inactive or inconclusive.

SMILES	KDM5B inh	SNCA expr inhib	IP6K1 inh	SNCA viab count
C/C(=N/Nc1ccc(S(N)(=O)=O)cc1[N+](=O)[O-])c1cc(Cl)ccc1Cl	i	·	·	·
N#Cc1ccc([S+](=O)([O-])N2CCC3(CC2)OCCN(CC2CCOCC2)C3=O)cc1	31.6µM*	-19.0%[87.6 µM]	-3.1	3.9%[87.6 µM]
Cc1noc(-c2ccc3c(c2)OCO3)c1C(=O)NCc1cc(F)cc(F)c1	28.2µM*	21.0%	-10.7	1.5%
COc1ccc(CN2CC[C@H](c3nnc(-c4ccncc4)o3)C2)cc1	i	-14.0%[87.6 µM]	0.9	5.9%[87.6 µM]
CCCn1ccnc1CN1CCCn2nc(-c3nc4ccccc4n3C)cc2C1	?	?	4.1	-14.9%
O=C(NCCc1ccccc1F)c1ccc2nccn2c1	·	27.7%[87.6 µM]	-2.5	-7.3%[87.6 µM]
CN(C)Cc1ccc2c(c1)c(OC(C)(C)C(=O)NC1CC1)nn2Cc1ccccc1	35.5µM*	3.4%[87.6 µM]	3.6	-9.6%[87.6 µM]
Cc1cn2nc(C(=O)Nc3ccc(C(F)(F)F)cc3)cc2c(N2CCSCC2)n1	28.2µM*	-9.4%	-12.5	-3.9%
COC(=O)CNC(=O)c1cc(-c2ccc(Cl)cc2Cl)nc2c1cnn2C	79.4µM*	3.6%	-2.2	2.6%
FC(F)(F)c1ccc(N2CCC(N[C@@H]3C[C@@H]4OCC[C@@H]43)CC2)nc1	20µM*	-13.9%	5.4	6.1%
OCC1(Cc2ccccc2F)CCCN(c2nccc(C(F)(F)F)n2)C1 (centres undefined)	25.1µM*	6.7%	-4.8	-6.1%
O=C(NC1CCCCC1)c1ccc2nnc(-c3ccoc3)n2c1	·	14.6%[87.6 µM]	-0.7	1.8%[87.6 µM]
C#CCNC(=O)c1nc(-c2ccccc2OC)c2cnccn12	89.1µM*	13.8%	-16.5	8.6%
COc1ccc(-c2cc3nc4c(c(=O)n3[nH]2)CN(C(=O)Cc2ccccc2)CC4)cc1	28.2µM*	-21.6%	5.6	10.7%
CN1CCOC[C@H]2CCN(C(=O)c3cccc4[nH]ccc34)C[C@H]21	25.1µM*	-23.8%	0.0	-13.7%
S=c1[nH]c2cc(-c3ccccc3)ccc2s1	i	·	·	·
COc1ccc(-c2ccnc(N[C@H]3CO[C@H]4[C@@H]3OC[C@@H]4NC(=O)CCC(=O)O)n2)cc1	?	1.2%[87.6 µM]	-8.5	3.5%[87.6 µM]
Cc1cc(C)cc(NC(=O)CSc2nccn2-c2ccccc2)c1	i	-6.4%	21.2	7.0%
Cc1cn2nc(C(=O)Nc3ccccc3C)cc2c(N2CCSCC2)n1	35.5µM*	28.9%	-7.3	?
COc1ccc(-c2nc(N3CCOCC3)cc3c2CN(Cc2ccccc2)C3=O)cc1	i	58.7%[87.6 µM]	12.5	3.0%[87.6 µM]
CC(NC(=O)COc1ccccc1)C(=O)N1CCN(c2ccccn2)CC1 (centres undefined)	22.4µM*	4.6%	-0.9	-0.1%
CCCc1cc(=O)oc2cc(OC(C)C(=O)NCc3ccncc3)ccc12 (centres undefined)	i	·	·	·
O=C(CN1C(=O)NC(c2ccc(Cl)cc2)C2=C1COC2=O)Nc1ccccc1 (centres undefined)	i	?	1.7	-8.0%
COc1ccc(Nc2ccc3c(n2)CN(Cc2ccccc2F)C(=O)CO3)cc1	35.5µM*	14.2%[87.6 µM]	-25.0	?
CCCc1noc(-c2cccn3c(CNC(=O)c4cc(Cl)ccc4F)nnc23)n1	22.4µM*	?	12.0	4.7%
SMILES	KDM5B inh	SNCA expr inhib	IP6K1 inh	SNCA viab count
COc1ccc(NC(=O)N2CCC(N3CC4CC(C3)[C@H]3CCCC(=O)N3C4)CC2)cc1OC (some centres undefined)	25.1µM*	-3.9%	7.2	-9.0%
COc1ccc(C(=O)N2CCC(Oc3ccc(-c4noc(C5CC5)n4)cc3)C2)cn1 (centres undefined)	·	2.2%	6.4	-20.1%
c1ccc(-c2nc3ncccc3[nH]2)cc1	31.6µM*!	62.8%[87.6 µM]	8.7	-8.0%[87.6 µM]
O=C(c1ccc(-c2ncc3cnc(C4=CCOCC4)cn23)cc1)N1CCc2ccccc2C1	28.2µM*	8.1%[87.6 µM]	-3.4	-27.0%[87.6 µM]
CCc1noc(-c2ccn3c(CNC(=O)Cc4ccccc4OC)nnc3c2)n1	?	-7.8%	1.3	2.2%
O=C(c1ccccc1)N1CCN(C(=O)c2ccc3c(c2)OCO3)CC1	i	·	·	·
CCOC(=O)C1CCN(C(=O)c2cn3cc(-c4ccc(C(F)(F)F)cc4)sc3n2)CC1	·	2.5%	-11.5	19.4%
CN(C)CCNC(=O)c1nc2nc(-c3ccccc3)c(-c3ccccc3F)cc2n1C	i	-11.9%[87.6 µM]	7.7	-22.4%[87.6 µM]
Cc1ccc(CNC(=O)C2(CCO)CCN(c3ncccn3)C2)o1 (centres undefined)	28.2µM*	-22.3%	-0.3	-6.2%
Cc1ccc(-c2ccc3nnc(CNC(=O)c4ccc(N(C)C)cc4)n3n2)cc1C	i	-13.0%	-8.5	-8.4%
Cc1nc2ncccn2c1C(=O)N[C@H]1CCOC[C@H]1C1CCOCC1	28.2µM*	-6.4%	7.2	5.4%
